Counter-ions that a name gives are not always drawn.

This assay concerns Danio rerio larvae Tg(actc1b:ZsGreen-LC3), 3 dpf. Description: LC3 puncta relative area vs vehicle, without NH4Cl (log2 fold change); higher = more autophagosomes. The settings on record: 10 µM; treatment time 16 h; NH4Cl: none. On the procedure:
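Transgenic Tg(actc1b:ZsGreen-map1lc3) zebrafish larvae (2 dpf) were treated for 16 h with Tocris library compounds at 10 µM (n = 12 larvae per compound). Skeletal-muscle LC3 puncta area relative to body area was measured by high-content confocal imaging before and after 4 h of 100 mM NH4Cl (autophagic flux), normalised to vehicle (DMSO), and reported as log2 fold change.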
For `c1ccc(N2CCN(CCCOc3ccc4c(c3)OCO4)CC2)cc1` [BP 554 maleate], the “LC3 puncta (log2)” value turned out to be 0.01.

For `O=C(O)c1cccnc1C(=O)O` [Quinolinic acid], the “LC3 puncta (log2)” value turned out to be 0.278.

Consider `CC(C)(Oc1ccc(Cl)cc1)C(=O)O` [Clofibric acid], for which the “LC3 puncta (log2)” value came out at 0.448. On to `CCN(CC)CCOC(=O)C1(c2ccc([N+](=O)[O-])cc2)CCCC1` [Nitrocaramiphen hydrochloride], for which the “LC3 puncta (log2)” value was found to be 0.254. The value for `CN1CCC(=C2c3ccccc3CC(=O)c3sccc32)CC1` [Ketotifen fumarate] was 0.589; that for `CCN(CC)CCOCCOC(=O)C1(c2ccccc2)CCCC1` [Carbetapentane citrate] was -0.0165; that for `CNC(=O)c1cc2c(cn1)[nH]c1ccccc12` was 0.13.

With `CC(=O)N[C@@H](CC(=O)N[C@@H](CCC(=O)O)C(=O)O)C(=O)O` [Spaglumic acid], the “LC3 puncta (log2)” value was -0.106. Then `COc1ccc(CCN(C)CCc2ccc(OC)c(OC)c2)cc1OC` [YS-035 hydrochloride], with 0.265; and `CC(C)[N+]1(C)[C@@H]2CC[C@H]1C[C@@H](OC(=O)C(CO)c1ccccc1)C2` (stereo not given in full) [Ipratropium bromide], with -0.65; and `N=C(N)SCCc1c[nH]cn1` [Imetit dihydrobromide], with 0.595. Then `COc1ccc([C@@H]2Sc3ccccc3N(CCN(C)C)C(=O)[C@@H]2OC(C)=O)cc1` [Diltiazem hydrochloride], with 0.112; and `CC(C)NC[C@H](O)COc1ccc(CC(N)=O)cc1` [(S)-(-)-Atenolol], with 0.12. Then `CCC1(c2ccccc2)C(=O)NCNC1=O` [Primidone], with 0.333; and `O=S(=O)(c1cccc2c(Cl)cccc12)N1CCCNCC1` [ML 9 hydrochloride], with 0.232; and `CC#CCOC(=O)C1=CCCN(C)C1` [Arecaidine but-2-ynyl ester tosylate], with 0.463. Regarding `NC(=O)CCCCn1ccc(NC(N)=NCC(F)(F)F)n1`, the “LC3 puncta (log2)” value was found to be 0.486.

In the case of `COc1ccccc1N1CCN(CCCCN2C(=O)c3ccccc3C2=O)CC1` [NAN-190 hydrobromide], the “LC3 puncta (log2)” value came out at 0.201. The value for `COC(=O)C1=C(C)NC(C)=C(C(=O)OCCSc2ccccc2)C1C` (stereo not given) was 0.00326. Consider `C/N=C(/NC#N)NCCSCc1csc(NC(=N)N)n1` [Tiotidine], for which the “LC3 puncta (log2)” value came out at 0.383. Turning to `O=C(O)C1=CCCNC1` [Guvacine hydrochloride], the “LC3 puncta (log2)” value was -0.168. The value for `CCCC[C@@H](C=O)NC(=O)[C@H](CC(C)C)NC(=O)OCc1ccccc1` [Calpeptin] was 1.15; that for `CC(C)[C@H]1CC[C@H](C(=O)N[C@H](Cc2ccccc2)C(=O)O)CC1` [Nateglinide] was 0.316. Then `COc1ccc2[nH]c(-c3ccccc3)c(CCNC(C)=O)c2c1` [2-Phenylmelatonin], with 0.513. Consider `O=C1CN(/N=C/c2ccc(-c3ccc([N+](=O)[O-])cc3)o2)C(=O)N1` [Dantrolene, sodium salt], for which the “LC3 puncta (log2)” value was found to be 0.18. The value for `Clc1cccc(Nc2nnc(-c3ccccc3)c3ccccc23)c1` was 0.29. The value for `Cc1ccc(/C(=C\CN2CCCC2)c2ccccn2)cc1` [trans-Triprolidine hydrochloride] was -0.298; that for `O=C(O)c1cc(O)c2ccc(Cl)cc2n1` [7-Chlorokynurenic acid] was 0.0331. Then `CC(C)CC(NC(=O)OCC1c2ccccc2-c2ccccc21)C(=O)O` (stereo not given), with 0.0242; and `O=[N+]([O-])c1cccc2c(Br)[nH]nc12` [3-Bromo-7-nitroindazole], with 0.159. In the case of `O=C(OCCN1CCCCC1)c1c[nH]c2ccccc12`, the “LC3 puncta (log2)” value came out at 0.11.

As for `COc1ccc2[nH]c(I)c(CCNC(C)=O)c2c1` [2-Iodomelatonin], the “LC3 puncta (log2)” value was determined as 0.515. The value for `CC(=O)NCC(=O)N[C@H](CCC(=O)O)C(=O)O` [N-Acetylglycyl-D-glutamic acid] was -0.0216; that for `N=C(N)S/C=C\C(=O)O` [ZAPA sulfate] was 0.0963. Then `NCC(O)(CS(=O)(=O)O)c1ccc(Cl)cc1` (stereo not given) [2-Hydroxysaclofen], with 0.46. With `CC(C)(C)NC[C@H](O)COc1nsnc1N1CCOCC1` [(S)-Timolol maleate], the “LC3 puncta (log2)” value amounted to 0.305.

In the case of `CN1CCN(C2=Cc3ccccc3Oc3ccc(Cl)cc32)CC1`, the “LC3 puncta (log2)” value was 0.742. As to `O=C(O)c1cc(=O)c2c(Cl)cc(Cl)cc2[nH]1` [5,7-Dichlorokynurenic acid], the “LC3 puncta (log2)” value is -0.0706. The value for `COc1cc(N)c(Cl)cc1C(=O)OCCCN1CCCCC1` was -0.0084; that for `O=C1c2ccccc2CCC1CNCCc1ccc(O)cc1` (stereo not given) [HEAT hydrochloride] was 0.103.

(Values after the supplement of paper PMC12532568.)
